High-throughput results as filed in PubChem.
PI5P4Ka inh: inhibitors of human PI5P4K alpha; max response, %; actives 1.2% (n = 330,000); AID 652105; PI5P4Kalpha enzyme, ADP-Glo luminescence, 60 min; active compounds read low; active = max response of -50% or lower; inconclusive = between -30% and -50%; inactive = -30% or higher; note: value at the top dose of about 77 µM; % is set by controls: 0 for no effect and ±100 for the full control effect
Target sequence (P48426 whole entry, looked up): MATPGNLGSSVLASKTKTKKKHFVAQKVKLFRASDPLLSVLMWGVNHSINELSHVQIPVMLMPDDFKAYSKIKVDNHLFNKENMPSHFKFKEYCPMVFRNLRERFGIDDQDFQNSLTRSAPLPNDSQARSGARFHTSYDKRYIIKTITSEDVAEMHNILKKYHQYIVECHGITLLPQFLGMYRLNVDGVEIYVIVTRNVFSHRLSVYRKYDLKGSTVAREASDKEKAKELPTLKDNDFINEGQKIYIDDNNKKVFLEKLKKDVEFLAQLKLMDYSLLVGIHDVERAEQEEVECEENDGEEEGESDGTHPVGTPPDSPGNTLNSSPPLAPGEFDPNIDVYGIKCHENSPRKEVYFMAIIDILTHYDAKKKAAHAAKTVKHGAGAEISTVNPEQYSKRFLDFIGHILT
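Quantitative HTS of the MLSMR library against PI5P4Kalpha with substrate. ATP added last at 5 microM final; room temperature, 60 minutes. Remaining ATP depleted, ADP converted and read as luminescence.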
G9a inh: blocks human histone lysine methyltransferase G9a. Potency, µM (series often up to 102 µM), for the others: at the highest dose activity, negative = inhibition, actives largely listed as inhibitors. Q96KQ7. G9a H3K9 monomethylation, AlphaScreen, 2 h. actives 8.8% (n = 350,000); note: potency is the fitted concentration of half-maximal effect; % is set by controls: 0 for no effect and ±100 for the full control effect; nearly all actives have a fitted effect of over 75% in size
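Using a bead-based AlphaScreen, monomethylated H3K9 product from 2 h room-temperature reactions (G9a 20 nM, peptide 500 nM, SAM 20 uM) was detected with 0.5 ug/mL rabbit anti-H3K9me1 antibody.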
BAZ2B block: blocks human BAZ2B; actives 4.4% (n = 360,000); AlphaScreen BAZ2B-H3K14Ac peptide displacement; Q9UIF8; AID 504333; Potency, µM (doses to about 114 µM), for inactives: at the top dose activity change, negative = inhibition, hits mostly inhibitors; note: potency is the fitted concentration of half-maximal effect; % is set by controls: 0 for no effect and ±100 for the full control effect; nearly all actives have a fitted effect of over 60% in size
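Inhibition is scored as reduced AlphaScreen emission. The BAZ2B/b-H3(5-23)K14Ac complex (50 nM each) in PBS pH 7.4, 0.01% Tween-20 meets compound (up to 110 uM) for 30 min at RT before bead addition.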
PLK1 PBD block: inhibitors of human PLK1 polo-box domain binding; P53350; Plk1 PBD binding of FITC phosphopeptide, fluorescence polarization; Potency, µM, for inactives: max response, negative = inhibition, usual class: inhibitors; actives 2.8% (n = 360,000); note: potency is the fitted concentration of half-maximal effect; series mostly up to about 57 µM; % is set by controls: 0 for no effect and ±100 for the full control effect; nearly all actives have a fitted effect of over 65% in size
JMJD2A Tudor inh: inhibitors of human JMJD2A Tudor domain; AID 504339; Potency, µM (doses to about 114 µM), for inactives: at the top dose activity change, negative = inhibition, hits mostly inhibitors; O75164; AlphaScreen JMJD2A-Tudor / H3K4me3 peptide binding; actives 4.4% (n = 390,000); note: potency is the fitted concentration of half-maximal effect; % is set by controls: 0 for no effect and ±100 for the full control effect; nearly all actives have a fitted effect of over 50% in size
HP1b binding inh: inhibitors of HP1-beta chromodomain binding to methylated histone tails; P83916; Potency, µM (series often up to 114 µM), for inactives: at the top dose activity change, negative = inhibition, usual class: inhibitors; actives 0.56% (n = 390,000); AlphaScreen HP1-beta / biotin-H3K9me3 peptide binding; note: potency is the fitted concentration of half-maximal effect; nearly all actives have a fitted effect of over 70% in size
Target sequence (P83916 whole entry, looked up): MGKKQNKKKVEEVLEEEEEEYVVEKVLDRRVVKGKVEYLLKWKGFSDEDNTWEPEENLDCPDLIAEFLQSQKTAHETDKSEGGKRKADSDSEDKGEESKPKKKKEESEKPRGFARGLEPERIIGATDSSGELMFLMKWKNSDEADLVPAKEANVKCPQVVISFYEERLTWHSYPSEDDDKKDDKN
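HP1-beta protein (50 nM final) preincubated 30 min at room temperature with biotinylated H3(1-18)K9me3 peptide (50 nM) in PBS pH 7.4, 0.01% Tween-20, then compound added for 30 min. AlphaScreen streptavidin donor/nickel chelate acceptor beads (10 ug/mL final), 30 min dark, luminescence read.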
The depositor's hits bear a star; ? = inconclusive; . = no result given; ! = not active in a repeat; [ ] = remark or other dose. The list is not random: actives were taken first. Their share in the collection is about 12%. Unless noted, calls come from the whole dose curve; as a rule, active = well fitted curve in the direction sought with a large enough effect; inconclusive = small, poorly fitted or top-dose-only effect, or another doubt; inactive = no such curve, though single readings can be large; an effect the other way counts as inactive or inconclusive.

SMILES	PI5P4Ka inh	G9a inh	BAZ2B block	PLK1 PBD block	JMJD2A Tudor inh	HP1b binding inh
Cc1cccc(NC(=O)CN2C(=O)CCn3nc(-c4cccn4C)cc32)c1C	.	-31%[59 µM]	-24%	.	-30%	6%[57 µM]
CCCc1cc(=O)[nH]c(SCC(=O)N(CCOC)c2c(N)n(Cc3ccccc3)c(=O)[nH]c2=O)n1	-2	50µM*	9%	0%	-1%	49%
O=C(CCC1CCCN(C(=O)CC2=CCCCC2)C1)N1CCN(c2ccccn2)CC1 (centres undefined)	?	14%	-3%	8.4µM*	14µM*	-17%
O=C(/C=C/c1ccccc1Cl)c1ccc(O)cc1	-54*	-12%	-23%	-3%	-18%	-38%
CCN(CC)CCCNC(=O)c1oc2c(c1C)-c1nn(Cc3ccc(Cl)cc3)cc1CC2	.	?	?	.	-31%	7%
COc1ccc(N2CCN(C(=O)NCc3cccc(OC)c3)CC2)cc1	-5	?	2%	-17%	-15%	10%
C#CCOCCOCCOCCNc1nc(N2CCN(C(=O)[C@H](C(C)C)n3cc(CCO)nn3)CC2)nc(N2CCN(C(=O)[C@H](CCCCN)n3cc(CCCC)nn3)CC2)n1	1	28µM*	?	0%	-35%	25%
C/C(=N/NC(=O)CSc1nc2ccccc2s1)c1ccncc1	0	.	-2%	-19%	?	25%
Cc1ccc(N=Nc2ccc(N)cc2C)c(S(N)(=O)=O)c1	-25	20µM*	50µM*	?	8.9µM*	?
CC(=O)NC(C(=O)c1ccccc1)C(=O)c1ccccc1	1	50µM*	-2%	-1%	3%	46%
CC(=O)Nc1ccc2nc(SCC(=O)Nc3ccc(N4CCOCC4)c(Cl)c3)sc2c1	-14	43%[0.501 µM]	11µM*	-10%	-21%	22%
O=C(NCc1ccccc1)c1nc(S(=O)(=O)Cc2ccccc2)ncc1Cl	-5	-3%[0.501 µM]	-15%	?	-28%	12%
COc1ccc(-c2cc(=O)oc3c4c(ccc23)OCN(Cc2ccccc2)C4)cc1	.	5%[59 µM]	-24%	.	-9%	78%
O=c1c2sc3ccccc3c2n(Cc2ccc(F)cc2)c(=O)n1Cc1ccccc1	.	-17%[59 µM]	6%	.	-1%	36%
O=C(NCCO)C1CCN(S(=O)(=O)c2ccc(F)cc2)CC1	-5	-1%[59 µM]	2%	-3%	-11%	24%
CCOC(=O)CSc1nnc(CNc2cccc(Cl)c2)n1C	0	-1%[59 µM]	5%	-14%	?	49%
COc1ccc(-n2c(CNC(=O)c3ccc(S(=O)(=O)N4CCCC4)cc3)n[nH]c2=S)cc1	.	?	-7%	-15%	7.9µM*	9%
CCCC(=O)Nc1sc(C(=O)OC)c(C)c1C(N)=O	.	11µM*	-4%	21µM*	-7%	-22%
COc1ccc(-c2cccc(NS(=O)(=O)c3cc(C)ccc3OC)c2)nn1	.	0%[59 µM]	-6%	.	-18%	4%[57 µM]
Cn1c(-c2cnn(-c3ccccc3)c2N)n[nH]c1=S	1	28µM*	-10%	-3%	?	39%
COc1ccc(S(=O)(=O)N2CCN(Cc3ccc4c(c3)OCO4)CC2)cc1OC	.	-1%[59 µM]	?	.	-30%	4%
CCCCCCOc1ccc(C(=O)NCCCn2ccnc2)cc1	-1	-39%	-39%	-7%	-34%	1%
S=C(NCCc1ccccc1)Nc1c(Cl)cccc1Cl	5	?	-7%	27µM*	1%	56%
CCOc1cc(-c2nnc(SCC(=O)NCc3ccc(C)cc3)nc2-c2ccc(OC)c(OCC)c2)ccc1OC	.	10µM*	56µM*	.	-28%	15%
COc1cc2c(cc1OC)CC(=O)N(C)CC2	1	6%	1%	0%	-3%	17%
SMILES	PI5P4Ka inh	G9a inh	BAZ2B block	PLK1 PBD block	JMJD2A Tudor inh	HP1b binding inh
O=C(C1CC(=O)N(c2ccc(Cl)cc2)C1)N1CCCCCC1 (centres undefined)	-12	?	-27%	-9%	-4%	-6%
C=C1CCN(C(C)C(=O)OCc2cccc(C)c2)S(=O)(=O)c2ccccc21 (centres undefined)	.	.	.	.	28%	90%
Cc1ccc(C#N)c(SCc2ccccc2[N+](=O)[O-])n1	15	?	4%	-21%	4%	35%
CC(=O)c1ccc(Nc2cc(C)nc3nc(C)nn23)cc1	-9	79µM*	6%	-5%	-4%	40%
CC(C)Cn1c(-c2ccncc2)n[nH]c1=S	6	7.1µM*	?	-2%	20µM*	25%
Cc1ccc(S(=O)(=O)N2CCN(Cc3ccccc3Cl)CC2)cc1	.	1.3µM*	45µM*	.	5µM*	?
COc1ccc(S(=O)(=O)n2oc(=O)cc2-c2ccccc2)cc1OC	-7	?	56µM*	?	35µM*	4%
CCOC(=O)CNC(=O)CSc1nnc(NC(=O)c2ccc(C)cc2)s1	-7	-44%	.	-9%	-14%	18%
O=C(CSc1ncn[nH]1)N1N=C2/C(=C/c3ccco3)CCCC2C1c1ccco1 (centres undefined)	.	50µM*	?	-7%	56µM*	-25%
CCOc1ccc2c(c1)C(NC(C)=O)C(=O)N2CCN1CCOCC1 (centres undefined)	-20	16µM*	10µM*	21µM*	14µM*	22%
CC1(C)C(=O)NCCN1C(=O)CC1C(=O)NCCN1Cc1cccc(C(F)(F)F)c1 (centres undefined)	-2	45µM*	-15%	-20%	-11%	35%
CCOC(=O)C1(CC2CCCCO2)CCN(C(=O)Nc2ccc(SC)cc2)CC1 (centres undefined)	6	7%	-16%	-10%	-32%	18%
CCOc1ccccc1OCC(=O)Nc1cc2c(cc1C(=O)O)OCCCO2	3	25µM*	-11%	-15%	-1%	57%
CCN(CC)C(c1ccc(C)cc1)c1nnnn1C1CCCCC1 (centres undefined)	.	4%[59 µM]	7%	-5%	-31%	26%
Cc1cc(Nc2ccc(Br)c(C)c2)n2nc(C)nc2n1	1	-9%	-3%	30µM*	?	3%
CCOC(=O)COc1c(-c2ccc(OC)cc2)oc2ccccc2c1=O	4	5%[59 µM]	42%	-1%	29%	125%
CN(C)c1ccc(C(=O)c2ccccc2)cc1	-7	1%[59 µM]	7%	-1%	-7%	35%
O=C1c2ccccc2C(=O)N1/N=C/c1ccc(O)c(O)c1	-12	11µM*	?	?	8.9µM*	-20%[57 µM]
COC(=O)c1cccc(NC(=O)CSc2nc(=O)cc(N)n2-c2ccccc2)c1	0	?	56µM*	-6%	-22%	-11%
COc1ccc(Cl)cc1Nc1nc2ccc(C(=O)c3ccccc3)cc2n2cnnc12	.	-7%[59 µM]	-9%	.	-2%	33%
COc1cc(NC(=O)N[C@@H](Cc2c[nH]c3ccccc23)C(=O)O)c(C(=O)O)cc1OC	11	-9%[2.33 µM]	-3%	-4%	-7%	8%
O=C(CSc1nnc2ccc3ccccc3n12)Nc1ccccc1Cl	.	3%[59 µM]	-25%	.	0%	56%
